# According to the supplement of paper PMC10338343:
# ± gives the standard deviation.
# System: MILI (PIWIL2) piRISC loaded with L1MC piRNA (26 nt)
# Assay: pre-steady-state target cleavage rate (min^-1); guide: L1MC piRNA 5'p-UAACUAAAUACUAUGCAAGCUGUAGG; MIWI and MILI are mouse PIWI proteins and EfPiwi is from a freshwater sponge; tags in brackets are library labels; higher = faster piRNA-guided slicing of the target
# In short: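 Cleave-'n-Seq used a transcribed, DNA-blocked target RNA library at 0.1 nM and active affinity-purified piRISC with one synthetic guide at 1 nM, with or without 500 nM GTSF1 partner protein, in HEPES–potassium acetate buffer at 33 °C for 0–8 or 0–960 min. Uncleaved targets were sequenced and normalised to depth and to weakly complementary targets, and three trials were pooled with k3 capped at 0.0001 min^-1. The pre-steady-state cleavage rate was estimated by a burst-and-steady-state fit.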
# [1] = auxiliary factor: 500 nM mouse GTSF1
# [2] = auxiliary factor: none (no GTSF1)
Sequence,pre-steady-state target cleavage rate [1],pre-steady-state target cleavage rate [2]
UCCUGGAUCAGCUUGCAUAGUAUUUGAGUUA,0.222 ± 0.036,0.00502 ± 0.0022
UCCUGGAUGAGCUUGGAUAGUAUAUAGUUA,0.122 ± 0.017,0.00462 ± 0.0024
UCCUGGAUGAGCUUGCAUAGUAUAAUGUUA,0.229 ± 0.061,0.00329 ± 0.0028
UCCUGGAUGAGCUUGCAAACUAUUUAGUUA,0.00935 ± 0.0025,0.00292 ± 0.0024
UCCUGGAUGUCCUUGGAUAGUAAUUAGUUA,0.411 ± 0.1,0.00325 ± 0.0027
UCCUGGUACAGAUUGCAUAGUAUUUAGUUA,0.257 ± 0.028,0.0104 ± 0.0044
UCCUGGAUCAGCUUGCUUACUAUUUAGUUA,0.0672 ± 0.0086,0.00436 ± 0.0022
UCCUGGAUGAGGUUGCAUAGUAUUUUGUUA,0.0801 ± 0.024,0.00402 ± 0.0029
UCCUGGAUCAGCAAGCAUAGUAUUUAGUAA,0.196 ± 0.016,0.00292 ± 0.0028
UCCUGGAACACCUUGGAUAGUAUUUAGUUA,0.153 ± 0.021,0.00568 ± 0.0025
UCCUGGUACAGGUUGCAUAGUAAUUAGUUA,0.325 ± 0.041,0.00664 ± 0.0029
UCCUGGAUGUCCUUGCUUACUAUUUAGUUA,0.016 ± 0.0064,0.00305 ± 0.0023
UCCUGGUACUGCUUGCAUACUAUUUAGUUA,0.0502 ± 0.015,0.00418 ± 0.0039
UCCUGGAUGAGGUUGCAUUGUAUUUAGUUA,0.0484 ± 0.01,0.00431 ± 0.0027
UCCUGGAUGUCGAUGCAUAGUAUUAUAGUUA,0.123 ± 0.021,0.00538 ± 0.0026
UCCUGGAUGUCCUUGCAUAGUAUUUAGUA,0.0747 ± 0.012,0.00356 ± 0.0024
UCCUGGAACAGCUAGCAUAGUAUAUAGUUA,0.229 ± 0.026,0.00524 ± 0.0027
UCCUGGAUGUCGUUGCAUAGUAUUUAGUA,0.148 ± 0.022,0.00424 ± 0.0026
UCCUGCUACAGCUUGCAAAGAAUUUAGUUA,0.0168 ± 0.0052,0.00324 ± 0.0017
UCCUGGAUGAGCUUGCAAAGUAUAUAGUUA,0.148 ± 0.02,0.00576 ± 0.0029
